Measurements published in article PMC5540273 (PLoS ONE, 2017).

Key:
Details in all cases: concentration: 1 μM,replicates: in singlicate; n = 1
[1] = tested on: T1, SNARK
T1 construct: gene NUAK2

[2] = tested on: SNRK
[3] = tested on: SRC
[4] = tested on: SRMS
[5] = tested on: SRPK1
[6] = tested on: SRPK2
[7] = tested on: SRPK3
[8] = tested on: STK16
[9] = tested on: STK33
[10] = tested on: STK35
[11] = tested on: STK36
[12] = tested on: STK39
[13] = tested on: SYK
[14] = tested on: SgK110
[15] = tested on: T2, TAK1
T2 construct: gene MAP3K7

[16] = tested on: TAOK1
[17] = tested on: TAOK2
[18] = tested on: TAOK3
[19] = tested on: TBK1
[20] = tested on: TEC
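Further: KINOMEscan kinase panel screen.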

| Structure (SMILES) | %Inh [1] [%] | %Inh [2] [%] | %Inh [3] [%] | %Inh [4] [%] | %Inh [5] [%] | %Inh [6] [%] | %Inh [7] [%] | %Inh [8] [%] | %Inh [9] [%] | %Inh [10] [%] | %Inh [11] [%] | %Inh [12] [%] | %Inh [13] [%] | %Inh [14] [%] | %Inh [15] [%] | %Inh [16] [%] | %Inh [17] [%] | %Inh [18] [%] | %Inh [19] [%] | %Inh [20] [%] |
| --- | --- | --- | --- | --- | --- | --- | --- | --- | --- | --- | --- | --- | --- | --- | --- | --- | --- | --- | --- | --- |
| CCNCC(Cc1ccccc1)NC(=O)c1cc(Br)c(-c2ccnc3[nH]ccc23)s1.Cl.Cl (stereo not shown) [GSK1383280] | 93.1 | 0 | 14 | 0 | 56 | 0 | 0 | 51 | 95.9 | 0 | 0 | 0 | 0 | 79 | 19 | 54 | 0 | 15 | 26 | 0 |
| CC(=O)Nc1ccc(-c2cc3ncnc(SCC(=O)O)c3s2)cc1 | 15 | 0 | 11 | 13 | 0 | 0 | 13 | 32 | 0 | 20 | 1 | 0 | 1 | 0 | 17 | 0 | 0 | 0 | 15 | 0 |
| Cn1ccc2ncnc(Oc3ccc(NC(=O)Nc4cccc(C(F)(F)F)c4)c(Cl)c3)c21 | 0 | 0 | 7 | 0 | 45 | 0 | 0 | 4 | 60 | 0 | 0 | 0 | 1 | 0 | 31 | 0 | 23 | 0 | 15 | 0 |
| FC(F)(F)c1cc(Br)cc(Nc2nccc(-c3cnn4ncccc34)n2)c1 [GW810578] | 47 | 0 | 39 | 6 | 9 | 0 | 0 | 42 | 12 | 9 | 19 | 0 | 21 | 0 | 62 | 58 | 0 | 4 | 17 | 0 |
| CCN1CCN(CCCC(=O)Nc2n[nH]c3nc(-c4ccc(O)cc4)c(Br)cc23)CC1 [SB-731579] | 0 | 0 | 0 | 0 | 0 | 0 | 13 | 2 | 0 | 0 | 0 | 0 | 0 | 0 | 11 | 53 | 65 | 66 | 0 | 0 |
| CN1CCN(CCCNc2nccc(-c3c(-c4ccc(F)cc4)nn4cc(C(N)=O)ccc34)n2)CC1 [GW622475] | 14 | 0 | 19 | 0 | 43 | 0 | 1 | 25 | 26 | 0 | 98.9 | 23 | 11 | 7 | 29 | 13 | 0 | 10 | 0 | 8 |
| COc1cc2ncn(-c3cc(OCC4CCCCC4)c(C(N)=O)s3)c2cc1OC [GSK204559] | 15 | 0 | 21 | 0 | 84 | 0 | 31 | 4 | 12 | 30 | 0 | 7 | 35 | 0 | 96.5 | 0 | 0 | 0 | 26 | 13 |
| Cc1n[nH]c2cc(Nc3ccnc(Nc4cccc(CN5CCOCC5)c4)n3)ccc12 [GW682569] | 25 | 0 | 77 | 0 | 92.2 | 13 | 65 | 90.8 | 0 | 0 | 9 | 16 | 34 | 0 | 57 | 0 | 0 | 0 | 63 | 0 |
| COC(=O)Nc1nc2cc(Oc3ccc(NC(=O)Nc4cc(C(F)(F)F)ccc4Cl)cc3)ccc2[nH]1.Cl [GW697465] | 0 | 0 | 1 | 0 | 41 | 32 | 3 | 0 | 57 | 0 | 0 | 13 | 24 | 0 | 62 | 0 | 0 | 0 | 0 | 15 |
| CC(C)S(=O)(=O)N1CCN(Cc2ccc3c(c2)nc(NC(=O)c2ccsc2)n3C[C@H](O)c2ccccc2)CC1 [GW635815] | 23 | 0 | 96.3 | 1 | 0 | 0 | 0 | 83 | 60 | 0 | 0 | 10 | 78 | 0 | 79 | 0 | 0 | 0 | 50 | 0 |
| COc1cc2c(Nc3ccc(NC(=O)c4ccccc4)cc3)ncnc2cc1OCCCN1CCOCC1 [GSK301329] | 7 | 0 | 20 | 19 | 0 | 0 | 2 | 12 | 41 | 4 | 0 | 0 | 7 | 0 | 0 | 0 | 0 | 0 | 0 | 0 |
| N#Cc1cccc(C(=O)NC2CCN(c3ccnc(Nc4ccc(F)cc4)n3)C2)c1 (stereo not shown) [GSK1379708] | 0 | 0 | 5 | 0 | 40 | 0 | 0 | 12 | 0 | 0 | 0 | 0 | 27 | 5 | 0 | 0 | 0 | 0 | 0 | 0 |
| NC(=O)Nc1sc(-c2ccc(F)cc2)cc1C(N)=O [GW789449] | 75 | 6 | 55 | 18 | 81 | 35 | 90.6 | 26 | 0 | 0 | 0 | 0 | 32 | 0 | 75 | 61 | 41 | 3 | 41 | 1 |
| O=C(NCC1CC1)c1ccc(-c2cc(C(=O)NC3CC3)ccc2F)cc1 [GW810445] | 0 | 0 | 9 | 2 | 0 | 0 | 0 | 4 | 0 | 0 | 0 | 15 | 17 | 51 | 4 | 0 | 0 | 0 | 26 | 2 |
| COc1cccc(C2=C(Nc3cccc(Cl)c3)C(=O)NC2=O)c1 [SB-341556] | 47 | 9 | 0 | 0 | 42 | 0 | 24 | 14 | 0 | 94.9 | 0 | 8 | 3 | 0 | 3 | 21 | 0 | 23 | 2 | 0 |
| CN(c1ccc2c(c1)nc(NCc1ccc(F)cc1)n2C)c1ccnc(Nc2ccc(CS(C)(=O)=O)cc2)n1.Cl [GW813244] | 0 | 0 | 64 | 56 | 41 | 0 | 67 | 46 | 0 | 15 | 7 | 0 | 73 | 8 | 19 | 0 | 61 | 3 | 54 | 25 |
| Cc1ccc2c(-c3ccnc(Nc4ccc(C(F)(F)F)cc4)n3)cnn2n1 [GW819776] | 0 | 0 | 0 | 28 | 14 | 0 | 26 | 48 | 52 | 0 | 9 | 6 | 42 | 20 | 2 | 1 | 23 | 0 | 48 | 9 |
| Cn1ccc2ncnc(Oc3ccc(NC(=O)Nc4cnn(C(C)(C)C)c4)c(Cl)c3)c21 | 10 | 0 | 82 | 0 | 74 | 11 | 0 | 16 | 7 | 0 | 7 | 0 | 0 | 38 | 85 | 0 | 15 | 0 | 10 | 0 |
| O=C(Nc1n[nH]c2cc(-c3ccco3)ccc12)C1CC1 [SB-737447] | 11 | 9 | 0 | 3 | 62 | 0 | 66 | 49 | 0 | 0 | 0 | 5 | 19 | 0 | 11 | 65 | 5 | 12 | 25 | 2 |
| CN1CCN(CCNc2nc3cc(Oc4ccc(NC(=O)Nc5cc(C(F)(F)F)ccc5F)cc4)ccc3[nH]2)CC1.Cl.Cl [GW768504] | 0 | 0 | 0 | 18 | 9 | 0 | 10 | 0 | 0 | 0 | 13 | 0 | 16 | 57 | 0 | 0 | 38 | 0 | 28 | 0 |
